Results as given in PubChem BioAssay (EPA / NIEHS).
The source made the active and inactive calls. Rule for the calls: active = hit-call score of the fitted dose curve at least 0.9, where 1 is the maximum; inactive = score below 0.9.

Experiments:
[1] = ATG_Ets_CIS: Attagene CIS-FACTORIAL HepG2 Assay for human Erythroblast Transformation Specific (ETS) (AID 2282941); settings: HepG2 ETS cis-reporter transcription, actives raise or lower the signal
Outline: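 HepG2 cells transiently transfected with cis-promoter reporter transcription units were dosed for 24 h; reporter mRNA was measured by RT-PCR, 6-FAM primer extension, HpaI digestion and capillary electrophoresis, with bidirectional fitting against DMSO baseline.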

[2] = molecular target: Hepatocyte nuclear factor 3-beta (Homo sapiens) (UniProt Q9Y261); assay: ATG_FoxA2_CIS: Attagene CIS-FACTORIAL HepG2 Assay for human Forkhead box A2 (FOXA2) (AID 2282942); settings: HepG2 cis-reporter transcription factor activity, 24 h; actives raise or lower the signal
Sequence of Hepatocyte nuclear factor 3-beta (Homo sapiens) (Q9Y261 whole entry, looked up): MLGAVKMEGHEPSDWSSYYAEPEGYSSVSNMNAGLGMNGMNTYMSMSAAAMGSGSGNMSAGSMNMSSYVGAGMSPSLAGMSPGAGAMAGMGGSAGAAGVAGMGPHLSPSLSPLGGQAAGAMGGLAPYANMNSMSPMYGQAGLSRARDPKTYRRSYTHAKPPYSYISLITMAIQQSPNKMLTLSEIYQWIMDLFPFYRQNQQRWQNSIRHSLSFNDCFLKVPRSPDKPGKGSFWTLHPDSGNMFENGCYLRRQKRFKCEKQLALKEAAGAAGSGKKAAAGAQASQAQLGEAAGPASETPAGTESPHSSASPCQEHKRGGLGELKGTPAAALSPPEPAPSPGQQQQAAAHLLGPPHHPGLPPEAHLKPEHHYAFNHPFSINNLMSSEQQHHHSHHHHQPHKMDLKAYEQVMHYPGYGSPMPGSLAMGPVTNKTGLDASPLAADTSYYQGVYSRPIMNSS
Outline: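 Endogenous transcription factor activity is captured via cis-element-driven reporter transcripts in transfected HepG2. Total RNA taken at 24 h post-dosing; labelled RT-PCR products resolved by capillary electrophoresis. Gain or loss fitted versus DMSO.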

[3] = ATG_FoxO_CIS: Attagene CIS-FACTORIAL HepG2 Assay for human Forkhead box O (FoxO) (AID 2282943); settings: HepG2 Attagene cis-reporter, FoxO element, mRNA; actives raise or lower the signal
Outline: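 24 h chemical exposure, HepG2 with transient cis-MRTU transfection. RNA extraction, oligo(dT) RT, reporter-specific PCR, primer-extension labelling, HpaI digestion, CE fragment analysis; bidirectional fit, DMSO baseline.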

[4] = ATG_GATA_CIS: Attagene CIS-FACTORIAL HepG2 Assay for human GATA Binding Protein (AID 2282944); settings: HepG2 GATA cis-element reporter, Attagene multiplex mRNA; actives raise or lower the signal
Outline: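 Endogenous transcription factor activity was captured through cis-promoter-driven reporters in transfected HepG2 cells. After 24 h exposure, reporter transcripts were quantified by RT-PCR with fluorescent capillary electrophoresis, and responses fitted both directions against DMSO.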

[5] = ATG_GLI_CIS: Attagene CIS-FACTORIAL HepG2 Assay for human Zinc Finger Protein GLI1 (AID 2282945); settings: HepG2, Attagene cis-factorial reporter mRNA, GLI element; actives raise or lower the signal
Outline: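 HepG2 cells transiently transfected with cis-promoter multiplexed reporter units report endogenous transcription factor activity. After 24 h chemical exposure, reporter mRNA was quantified by RT-PCR, 6-FAM labelling, HpaI digestion and capillary electrophoresis, with bidirectional fitting against DMSO.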

[6] = ATG_GRE_CIS: Attagene CIS-FACTORIAL HepG2 Assay for human Glucocorticoid Response Elements (GRE) (AID 2282947); settings: HepG2 GRE cis-reporter, Attagene multiplex mRNA; actives raise or lower the signal
Outline: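 Following 24 h chemical exposure of transiently transfected HepG2 cells, total RNA was reverse-transcribed and reporter cDNA amplified, fluorescently labelled and sized by capillary electrophoresis. Signal gain or loss was fitted relative to DMSO vehicle.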

[7] = ATG_ISRE_CIS: Attagene CIS-FACTORIAL HepG2 Assay for human Interferon Regulatory Factor 1 (IRF1) binding to an Interferon-Stimulated Response Element (ISRE) (AID 2282948); settings: HepG2 ISRE cis-reporter (Attagene), mRNA transcription readout; actives raise or lower the signal
Outline: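 HepG2 cells transiently transfected with multiplexed cis-promoter reporter units; after 24 h compound exposure, reporter mRNA quantified by RT-PCR, FAM labelling, HpaI digestion and capillary electrophoresis. Bidirectional fit versus DMSO baseline.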

[8] = ATG_M_32_CIS: Attagene CIS-FACTORIAL HepG2 Assay for M32 Transcription Factor (Internal Marker) (AID 2282949); settings: HepG2 Attagene cis-factorial M32 reporter, mRNA; actives raise or lower the signal;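 note: background control marker of the multiplexed CIS panel rather than a real target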
Outline: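 HepG2 cells transiently transfected with multiplexed cis-regulated reporter units, dosed 24 h. Reporter mRNA quantified by RT-PCR, 6-FAM labelling, HpaI digestion and capillary electrophoresis; bidirectional fit vs DMSO.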

[9] = ATG_M_06_CIS: Attagene CIS-FACTORIAL HepG2 Assay for M06 Transcription Factor (Internal Marker) (AID 2282950); settings: HepG2 Attagene CIS-FACTORIAL M06 internal marker reporter; actives raise or lower the signal
Outline: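 Steps: transfect HepG2 with multiplexed cis-element reporter constructs; dose chemical 24 h; extract RNA with DNase treatment; reverse-transcribe, PCR-amplify, 6-FAM label, HpaI digest; separate fragments by capillary electrophoresis. Activity fitted both directions versus DMSO.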

[10] = molecular target: Bile acid receptor (Homo sapiens) (UniProt Q96RI1); assay: ATG_IR1_CIS: Attagene CIS-FACTORIAL HepG2 Assay for human Nuclear Receptor Subfamily 1 Group H Member 4 (NR1H4), IR1 submotif (AID 2282946); settings: IR1 reporter transcription, actives raise or lower the signal
Sequence of Bile acid receptor (Homo sapiens) (Q96RI1 whole entry, looked up): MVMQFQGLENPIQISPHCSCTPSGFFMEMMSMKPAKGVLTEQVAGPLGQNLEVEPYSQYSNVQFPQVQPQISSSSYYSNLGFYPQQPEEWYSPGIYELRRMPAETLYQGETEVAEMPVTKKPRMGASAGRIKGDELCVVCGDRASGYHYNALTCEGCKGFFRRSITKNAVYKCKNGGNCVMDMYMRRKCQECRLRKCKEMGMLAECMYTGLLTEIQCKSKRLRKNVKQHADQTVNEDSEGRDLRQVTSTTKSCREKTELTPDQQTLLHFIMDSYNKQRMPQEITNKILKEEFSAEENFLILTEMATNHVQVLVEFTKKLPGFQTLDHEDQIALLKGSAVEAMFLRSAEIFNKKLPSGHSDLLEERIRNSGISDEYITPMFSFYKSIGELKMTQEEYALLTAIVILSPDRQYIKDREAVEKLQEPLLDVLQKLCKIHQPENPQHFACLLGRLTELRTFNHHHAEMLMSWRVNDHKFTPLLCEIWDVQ
Outline: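 Transient MRTU transfection, HepG2; 24 h dosing; RNA → RT-PCR → 6-FAM primer extension → HpaI digest → capillary electrophoresis fluorescence. Gain/loss of signal fitted relative to DMSO.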

SMILES | outcome [1] | outcome [2] | outcome [3] | outcome [4] | outcome [5] | AC50 [6] | outcome [7] | outcome [8] | outcome [9] | outcome [6] | AC50 [7] | outcome [10]
ClCc1ccccc1Cl | inactive | inactive | inactive | inactive | inactive | 100 µM (active) | inactive | inactive | inactive |  |  | 
CC(C)(c1ccc(O)c(-c2ccccc2)c1)c1ccc(O)c(-c2ccccc2)c1 | inactive | inactive | inactive | inactive | inactive |  | inactive | inactive | inactive | inactive |  | 
CCCCN(CCCCO)N=O | inactive | inactive | inactive | inactive | inactive |  | inactive | inactive | inactive | inactive |  | 
O=C1C=CC(=O)c2ccccc21 | inactive | inactive | inactive | inactive | inactive |  | inactive | inactive | inactive | inactive |  | 
OC[P+](CO)(CO)CO | inactive | inactive | inactive | inactive | inactive |  | inactive | inactive | inactive | inactive |  | 
N#Cc1ccccc1Cl | inactive | inactive | inactive | inactive | inactive |  | inactive | inactive | inactive | inactive |  | 
Oc1ccc(Cc2ccc(O)cc2)cc1 | inactive | inactive | inactive | inactive | inactive |  | inactive | inactive | inactive | inactive |  | 
C=CCc1ccccc1O | inactive | inactive | inactive | inactive | inactive |  | inactive | inactive | inactive | inactive |  | 
Cc1cc(SCc2sc(-c3ccc(C(F)(F)F)c(F)c3)nc2C)ccc1OCC(=O)O | inactive | inactive | inactive | inactive | inactive |  |  | inactive | inactive | inactive | 42.8 µM (active) | 
O=[N+]([O-])c1ccc(Cl)c([N+](=O)[O-])c1 | inactive | inactive | inactive | inactive | inactive |  | inactive | inactive | inactive | inactive |  | 
CCOc1cc(C=O)ccc1O | inactive | inactive | inactive | inactive | inactive |  | inactive | inactive | inactive | inactive |  | 
CCCCCCCCCCBr | inactive | inactive | inactive | inactive | inactive |  | inactive | inactive | inactive | inactive |  | 
C[C@]12CC[C@@H](O)C[C@@H]1CC[C@@H]1[C@@H]2CC[C@]2(C)C(=O)CC[C@@H]12 | inactive | inactive | inactive | inactive | inactive |  | inactive | inactive | inactive | inactive |  | 
O=C(O)COc1ccc(Cl)cc1 | inactive | inactive | inactive | inactive | inactive |  | inactive | inactive | inactive | inactive |  | 
O=C(Cl)OCCOCCOC(=O)Cl | inactive | inactive | inactive | inactive | inactive |  | inactive | inactive | inactive | inactive |  | 
C=CC(=O)NC(C)(C)CC(C)=O | inactive | inactive | inactive | inactive | inactive |  | inactive | inactive | inactive | inactive |  | 
C=CC(Cl)CCl (centres undefined) | inactive | inactive | inactive | inactive | inactive |  | inactive | inactive | inactive | inactive |  | 
O=C(Cc1ccccc1)OCCc1ccccc1 | inactive | inactive | inactive | inactive | inactive |  | inactive | inactive | inactive | inactive |  | 
Oc1c(Cl)cc(Cl)cc1Cl | inactive | inactive | inactive | inactive | inactive |  | inactive | inactive | inactive | inactive |  | 
Cc1cccc(N=Nc2ccc(N(C)C)cc2)c1 | inactive | inactive | inactive | inactive | inactive |  | inactive | inactive | inactive | inactive |  | 
O=[N+]([O-])c1c2ccccc2cc2ccccc12 | inactive | inactive | inactive | inactive | inactive |  | inactive | inactive | inactive | inactive |  | 
Cc1cc(Cl)ccc1N | inactive | inactive | inactive | inactive | inactive |  | inactive | inactive | inactive | inactive |  | 
C=C(C)C(=O)OCCCCOC(=O)C(=C)C | inactive | inactive | inactive | inactive | inactive |  | inactive | inactive | inactive | inactive |  | 
Clc1cccc(Cl)c1 | inactive | inactive | inactive | inactive | inactive |  | inactive | inactive | inactive | inactive |  | 
COC(=O)Nc1cccc(OC(=O)Nc2cccc(C)c2)c1 | inactive | inactive | inactive | inactive | inactive |  | inactive | inactive | inactive | inactive |  | 
CNC(=O)O/N=C/C(C)(C)S(C)(=O)=O | inactive | inactive | inactive | inactive | inactive |  |  | inactive | inactive | inactive |  | 
CCOP(=S)(OCC)OP(=S)(OCC)OCC | inactive | inactive | inactive | inactive |  |  |  | inactive | inactive | inactive |  | inactive
O=C(O)c1cc(I)cc(I)c1I | inactive | inactive | inactive | inactive |  |  | inactive | inactive | inactive | inactive |  | 
